Laboratory results reported in PubChem BioAssay (NCATS).
Records with an inconclusive call do not appear. Activity calls are given as the source filed them. Calls follow the shape of the dose curve; as a rule, active = well fitted cell-killing curve with a large enough effect; inconclusive = small, poorly fitted or top-dose-only effect, or effect the other way; inactive = no such curve, though single readings can be large or run the other way.

Columns and labels:
[1] = Quantitative High-Throughput drug screen in 47 multiple myeloma cell lines against the NCATS MIPE library collection: H1112_PLB cell viability assay (AID 1918967; also: nearly all actives have a fitted effect of over 30% in size)
Method in brief: (§1)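 CellTiter-Glo ATP luminescence gave viability after 48 h compound treatment at 37C of 500 multiple myeloma cells per well. Normalisation used DMSO-only wells as 100% and media-only wells as 0% viability; primary qHTS of approved and investigational drugs.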

[2] = Quantitative High-Throughput drug screen in 47 multiple myeloma cell lines against the NCATS MIPE library collection: Karpas25_ECACC cell viability assay (AID 1918968; also: nearly all actives have a fitted effect of over 35% in size)
Method in brief: as §1

[3] = Quantitative High-Throughput drug screen in 47 multiple myeloma cell lines against the NCATS MIPE library collection: KMS27_JCRB cell viability assay (AID 1918970); also: nearly all actives have a fitted effect of over 30% in size
Method in brief: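 Viability inhibition screen, 48 h compound exposure, luminescent ATP read-out.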

[4] = Quantitative High-Throughput drug screen in 47 multiple myeloma cell lines against the NCATS MIPE library collection: KMS12BM_JCRB cell viability assay (AID 1918971); also: nearly all actives have a fitted effect of over 35% in size
Method in brief: (§2)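 Luminescent ATP measurement with CellTiter-Glo gives viability, scaled between DMSO-only wells (100%) and media-only wells (0%). Cells, 500 per well, faced library compounds for 48 hours at 37C.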

[5] = Quantitative High-Throughput drug screen in 47 multiple myeloma cell lines against the NCATS MIPE library collection: KMS12PE_JCRB cell viability assay (AID 1918972); also: nearly all actives have a fitted effect of over 30% in size
Method in brief: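 Steps: seed 500 cells per well; pin-transfer MIPE 4.0 library; incubate 48 h at 37C, 5% CO2, humidified; add CellTiter-Glo, 5 min room temperature; read luminescence.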

[6] = Quantitative High-Throughput drug screen in 47 multiple myeloma cell lines against the NCATS MIPE library collection: KMS20_JCRB cell viability assay (AID 1918973); also: nearly all actives have a fitted effect of over 45% in size
Method in brief: as §1

[7] = Quantitative High-Throughput drug screen in 47 multiple myeloma cell lines against the NCATS MIPE library collection: KMS26_JCRB cell viability assay (AID 1918975); also: nearly all actives have a fitted effect of over 45% in size
Method in brief: as §2

[8] = Quantitative High-Throughput drug screen in 47 multiple myeloma cell lines against the NCATS MIPE library collection: MMM1_PLB cell viability assay (AID 1918976); also: nearly all actives have a fitted effect of over 35% in size
Method in brief: (§3)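 Inhibition of viability over 48 h was scored by ATP content (CellTiter-Glo) in 500-cell wells. Zero and full viability were defined by media-only and DMSO-only wells.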

[9] = Quantitative High-Throughput drug screen in 47 multiple myeloma cell lines against the NCATS MIPE library collection: MOLP8_DSMZ cell viability assay (AID 1918977); also: nearly all actives have a fitted effect of over 45% in size
Method in brief: as §3

[10] = Quantitative High-Throughput drug screen in 47 multiple myeloma cell lines against the NCATS MIPE library collection: KMS21BM_JCRB cell viability assay (AID 1918974); details: ATP luminescence, 48 h; viability: at 45.8 µM (top of the series) unless noted
Method in brief: as §1
Potency is read from the fitted curve at half-maximal effect.

SMILES | Potency [1] | Potency [2] | Potency [3] | Potency [4] | Potency [5] | Potency [6] | Potency [7] | Potency [8] | Potency [9] | Potency [10]
c1ccc2c(Cc3c[nH]c4ccccc34)c[nH]c2c1 | 1.05 µM (active) | 1.05 µM (active) | 7.43 µM (active) | 20.9 µM (active) | 5.9 µM (active) | 2.96 µM (active) | 4.69 µM (active) | 16.6 µM (active) | 18.7 µM (active) | –
Cc1nc(N)sc1-c1ccnc(Nc2ccc(N3CCOCC3)cc2)n1 | 16.6 µM (active) | 5.9 µM (active) | 6.62 µM (active) | 14.8 µM (active) | 2.64 µM (active) | 7.43 µM (active) | – | 20.9 µM (active) | 7.43 µM (active) | –
O=C(CCCCCCC(=O)Nc1ccccc1)NO | 4.18 µM (active) | 1.48 µM (active) | 3.72 µM (active) | 2.35 µM (active) | 1.66 µM (active) | – | – | – | – | –
COc1ccc2cccc(CCNC(C)=O)c2c1 | inactive | inactive | inactive | – | inactive | – | – | – | – | –
CCn1cc(C(=O)O)c(=O)c2ccc(C)nc21 | inactive | inactive | inactive | – | inactive | – | – | – | inactive | –
CC(C)(C)C(=O)Oc1ccc2c(c1)nc(NC(=O)c1cccc([N+](=O)[O-])c1)n2CCCO | inactive | inactive | inactive | – | – | – | – | 13.2 µM (active) | – | –
O=C(O)CCC1CCC(c2cc(F)ccc2F)(S(=O)(=O)c2ccc(Cl)cc2)CC1 (stereo not given) | 9.35 µM (active) | 8.33 µM (active) | 2.64 µM (active) | – | 13.2 µM (active) | 5.26 µM (active) | inactive | – | – | –
O=C(OCC#CCSc1nnc(-c2cccc3ccccc23)o1)c1cc2ccccc2s1 | inactive | inactive | inactive | 16.6 µM (active) | inactive | – | inactive | – | – | –
C=C1C(=O)OC2C=C(C)CCC=C(C)CCC12 (stereo not given) | 20.9 µM (active) | 20.9 µM (active) | 20.9 µM (active) | 20.9 µM (active) | 20.9 µM (active) | – | – | 11.8 µM (active) | 16.6 µM (active) | 26.4 µM (active)
NC(CO)(CO)CCc1ccc(Sc2cccc(OCc3ccccc3)c2)cc1Cl | 16.6 µM (active) | 7.43 µM (active) | 11.8 µM (active) | – | 9.35 µM (active) | – | – | 23.5 µM (active) | – | 13.2 µM (active)
CC[C@H]1OC(=O)[C@H](C)C(=O)[C@H](C)[C@@H](O[C@H]2O[C@H](C)C[C@H](N(C)C)[C@@H]2O)[C@](C)(OC)C[C@@H](C)C(=O)[C@H](C)[C@H]2N(CCCCn3cnc(-c4cccnc4)c3)C(=O)O[C@]12C | 13.2 µM (active) | inactive | inactive | 29.6 µM (active) | – | – | – | 18.7 µM (active) | – | –
CNC1CCC(N(Cc2cccc(-c3ccncc3)c2)C(=O)c2sc3c(F)ccc(F)c3c2Cl)CC1 (stereo not given) | 18.7 µM (active) | 11.8 µM (active) | 18.7 µM (active) | – | 10.5 µM (active) | 1.48 µM (active) | 16.6 µM (active) | 26.4 µM (active) | – | –
CC(=NNC(=S)N1CCC1)c1ccccn1 | inactive | inactive | 0.001 µM (active) | 0.0042 µM (active) | 0.001 µM (active) | – | – | – | inactive | –
C[C@H](NC(=O)C(=O)Nc1ccccc1C(C)(C)C)C(=O)N[C@@H](CC(=O)O)C(=O)COc1c(F)c(F)cc(F)c1F | inactive | 20.9 µM (active) | 3.32 µM (active) | – | 4.69 µM (active) | – | inactive | inactive | – | 6.62 µM (active)
Cc1cnc(C(=O)O)c[n+]1[O-] | inactive | inactive | inactive | inactive | inactive | – | – | 3.32 µM (active) | – | –
CCOC(=O)C1=C(N)Oc2ccc(Br)cc2C1C(C#N)C(=O)OCC (stereo not given) | 16.6 µM (active) | 20.9 µM (active) | 18.7 µM (active) | 18.7 µM (active) | 18.7 µM (active) | – | – | 20.9 µM (active) | 18.7 µM (active) | –
CN(C)Cc1ccc(-c2nc3cccc4c3n2CCNC4=O)cc1 | 20.9 µM (active) | 23.5 µM (active) | 20.9 µM (active) | – | – | – | – | – | 13.2 µM (active) | –
O=C(Nc1cc(Cl)cc2c1[nH]c1cnccc12)c1cccnc1 | 1.48 µM (active) | 5.9 µM (active) | inactive | 18.7 µM (active) | inactive | – | 18.7 µM (active) | 11.8 µM (active) | – | –
O=c1c(-c2ccc(O)cc2)coc2cc(O)ccc12 | inactive | inactive | inactive | – | inactive | – | – | 5.26 µM (active) | – | –
CCOC(=O)O[C@]1(C(=O)OCCl)CC[C@@H]2[C@H]3CCC4=CC(=O)C=C[C@]4(C)[C@@H]3[C@@H](O)C[C@@]21C | inactive | 0.526 µM (active) | inactive | – | inactive | – | – | – | inactive | –
CC1(C)S[C@H]2[C@H](NC(=O)[C@@H](N)c3ccc(O)cc3)C(=O)N2[C@@H]1C(=O)O | inactive | 4.69 µM (active) | 0.935 µM (active) | – | 4.18 µM (active) | – | – | – | – | 0.296 µM (active)
